How the values were obtained:
Experiment in all cases: log2 ratio of Biotin-Ahx-Ub-VS probe labelling (fragment/DMSO); higher = less target engagement (more negative = stronger competition), active = hit call of the paper (q ≤ 0.05, log2 ratio ≤ -1)
Settings in all cases: compound concentration: 200 uM; treatment time: 3 h
OTUD6B = target: T1, OTUD6B (UniProt Q8N6M0)
T1 sequence (whole entry): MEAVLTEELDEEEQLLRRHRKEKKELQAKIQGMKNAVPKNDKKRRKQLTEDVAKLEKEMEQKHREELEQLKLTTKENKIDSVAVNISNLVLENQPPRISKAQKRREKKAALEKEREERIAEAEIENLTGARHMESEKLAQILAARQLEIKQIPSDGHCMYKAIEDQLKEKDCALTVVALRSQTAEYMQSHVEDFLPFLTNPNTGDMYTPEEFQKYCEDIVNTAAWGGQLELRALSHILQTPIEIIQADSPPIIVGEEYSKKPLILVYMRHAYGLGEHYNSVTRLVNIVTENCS
Outline: (§1)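 Triplicate samples of HEK293T lysate, 495 µg each, received fragment at 200 µM or vehicle for 3 h, followed by Biotin-Ahx-Ub-VS (0.5 µM final) for 1 h. After NeutrAvidin enrichment of labelled DUBs and LysC/trypsin digestion, peptides were run by diaPASEF LC-MS/MS. The values are average log2 fragment/vehicle ratios from global-median-normalised Spectronaut label-free quantities, tested by unpaired t-test on proteins having ≥2 unique peptides.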

OTUD7B = target: T2, OTUD7B (UniProt Q6GQQ9)
T2 sequence (whole entry): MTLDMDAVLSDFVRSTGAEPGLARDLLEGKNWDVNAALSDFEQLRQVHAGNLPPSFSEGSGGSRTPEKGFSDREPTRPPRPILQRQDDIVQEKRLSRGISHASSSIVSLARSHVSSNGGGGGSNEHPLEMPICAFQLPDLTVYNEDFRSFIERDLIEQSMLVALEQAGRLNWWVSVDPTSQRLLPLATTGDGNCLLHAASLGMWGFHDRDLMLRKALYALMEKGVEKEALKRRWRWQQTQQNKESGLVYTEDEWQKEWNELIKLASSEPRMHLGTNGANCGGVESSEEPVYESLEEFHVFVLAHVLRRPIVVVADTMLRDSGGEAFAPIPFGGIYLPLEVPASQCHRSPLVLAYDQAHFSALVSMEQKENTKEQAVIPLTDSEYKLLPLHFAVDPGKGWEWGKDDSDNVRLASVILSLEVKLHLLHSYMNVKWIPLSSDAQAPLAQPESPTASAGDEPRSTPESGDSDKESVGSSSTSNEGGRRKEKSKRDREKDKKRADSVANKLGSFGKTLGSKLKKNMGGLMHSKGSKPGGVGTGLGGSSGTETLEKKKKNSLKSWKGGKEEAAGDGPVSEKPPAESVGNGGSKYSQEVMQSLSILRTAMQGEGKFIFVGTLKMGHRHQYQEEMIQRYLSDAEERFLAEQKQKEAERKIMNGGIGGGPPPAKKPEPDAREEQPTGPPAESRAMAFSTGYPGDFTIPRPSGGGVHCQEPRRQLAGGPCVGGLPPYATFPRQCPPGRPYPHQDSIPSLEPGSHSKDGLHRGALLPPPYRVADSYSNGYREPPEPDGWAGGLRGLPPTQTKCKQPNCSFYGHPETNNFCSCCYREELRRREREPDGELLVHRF
Outline: as §1

PRPF8 = PRPF8 (UniProt Q6P2Q9)
Outline: as §1

PSMD7 = target: T3, PSMD7 (UniProt P51665)
T3 sequence (whole entry): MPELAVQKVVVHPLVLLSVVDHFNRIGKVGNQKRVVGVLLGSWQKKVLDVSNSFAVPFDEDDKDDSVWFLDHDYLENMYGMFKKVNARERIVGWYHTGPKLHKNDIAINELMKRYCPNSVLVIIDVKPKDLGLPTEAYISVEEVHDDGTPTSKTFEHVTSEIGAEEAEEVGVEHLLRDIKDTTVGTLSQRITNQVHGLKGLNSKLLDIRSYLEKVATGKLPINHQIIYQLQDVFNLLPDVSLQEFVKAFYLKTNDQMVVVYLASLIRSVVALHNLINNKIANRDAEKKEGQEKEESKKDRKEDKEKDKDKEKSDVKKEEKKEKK
Outline: as §1

UCHL1 = UCHL1 (UniProt P09936)
UCHL1, sequence (P09936 whole entry, looked up): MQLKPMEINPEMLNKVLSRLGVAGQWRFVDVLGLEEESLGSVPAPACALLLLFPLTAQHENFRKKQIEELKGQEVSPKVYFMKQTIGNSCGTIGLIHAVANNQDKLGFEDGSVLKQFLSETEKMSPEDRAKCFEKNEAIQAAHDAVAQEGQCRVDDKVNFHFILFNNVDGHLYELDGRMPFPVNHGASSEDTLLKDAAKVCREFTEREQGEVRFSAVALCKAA
Outline: as §1

UCHL3 = target: T4, UCHL3 (UniProt P15374)
T4 sequence (whole entry): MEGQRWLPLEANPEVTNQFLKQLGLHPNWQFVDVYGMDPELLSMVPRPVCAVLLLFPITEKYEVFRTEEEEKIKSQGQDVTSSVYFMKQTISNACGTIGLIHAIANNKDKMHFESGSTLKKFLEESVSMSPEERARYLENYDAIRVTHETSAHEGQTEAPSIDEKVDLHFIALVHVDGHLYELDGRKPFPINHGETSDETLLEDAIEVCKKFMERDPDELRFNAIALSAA
Outline: as §1

UCHL5 = target: T5, UCHL5 (UniProt Q9Y5K5)
T5 sequence (whole entry): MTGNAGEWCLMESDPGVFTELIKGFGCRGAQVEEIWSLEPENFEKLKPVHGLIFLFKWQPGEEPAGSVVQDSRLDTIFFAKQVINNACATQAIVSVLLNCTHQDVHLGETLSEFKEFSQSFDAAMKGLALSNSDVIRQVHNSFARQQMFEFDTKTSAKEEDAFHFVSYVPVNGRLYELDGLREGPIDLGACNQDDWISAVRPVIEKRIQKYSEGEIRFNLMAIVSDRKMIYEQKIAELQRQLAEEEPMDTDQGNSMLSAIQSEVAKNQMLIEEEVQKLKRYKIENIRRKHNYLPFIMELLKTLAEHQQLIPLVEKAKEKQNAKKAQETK
Outline: as §1

USP10 = USP10 (UniProt Q14694)
USP10, sequence (Q14694 whole entry): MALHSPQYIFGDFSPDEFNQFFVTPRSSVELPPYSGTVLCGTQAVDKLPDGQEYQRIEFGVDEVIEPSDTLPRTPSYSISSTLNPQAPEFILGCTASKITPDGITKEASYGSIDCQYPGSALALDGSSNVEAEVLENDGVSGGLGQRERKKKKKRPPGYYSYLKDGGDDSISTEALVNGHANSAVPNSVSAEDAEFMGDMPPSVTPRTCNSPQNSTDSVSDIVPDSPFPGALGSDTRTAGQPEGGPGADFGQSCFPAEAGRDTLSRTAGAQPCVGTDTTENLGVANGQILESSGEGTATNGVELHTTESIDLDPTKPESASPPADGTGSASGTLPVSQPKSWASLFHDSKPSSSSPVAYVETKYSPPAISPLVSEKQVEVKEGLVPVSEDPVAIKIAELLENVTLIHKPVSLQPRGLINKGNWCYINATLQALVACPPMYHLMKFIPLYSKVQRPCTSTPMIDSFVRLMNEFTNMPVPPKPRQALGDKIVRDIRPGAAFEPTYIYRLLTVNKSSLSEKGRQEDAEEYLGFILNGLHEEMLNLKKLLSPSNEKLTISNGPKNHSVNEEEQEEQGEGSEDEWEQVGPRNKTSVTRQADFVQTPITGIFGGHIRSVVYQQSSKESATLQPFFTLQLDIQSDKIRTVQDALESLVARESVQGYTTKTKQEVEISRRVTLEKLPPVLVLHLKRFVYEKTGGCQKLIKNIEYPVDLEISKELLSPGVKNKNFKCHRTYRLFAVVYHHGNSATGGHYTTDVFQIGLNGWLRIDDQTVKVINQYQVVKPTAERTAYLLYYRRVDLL
Outline: as §1

USP15 = target: T6, USP15 (UniProt Q9Y4E8)
T6 sequence (whole entry): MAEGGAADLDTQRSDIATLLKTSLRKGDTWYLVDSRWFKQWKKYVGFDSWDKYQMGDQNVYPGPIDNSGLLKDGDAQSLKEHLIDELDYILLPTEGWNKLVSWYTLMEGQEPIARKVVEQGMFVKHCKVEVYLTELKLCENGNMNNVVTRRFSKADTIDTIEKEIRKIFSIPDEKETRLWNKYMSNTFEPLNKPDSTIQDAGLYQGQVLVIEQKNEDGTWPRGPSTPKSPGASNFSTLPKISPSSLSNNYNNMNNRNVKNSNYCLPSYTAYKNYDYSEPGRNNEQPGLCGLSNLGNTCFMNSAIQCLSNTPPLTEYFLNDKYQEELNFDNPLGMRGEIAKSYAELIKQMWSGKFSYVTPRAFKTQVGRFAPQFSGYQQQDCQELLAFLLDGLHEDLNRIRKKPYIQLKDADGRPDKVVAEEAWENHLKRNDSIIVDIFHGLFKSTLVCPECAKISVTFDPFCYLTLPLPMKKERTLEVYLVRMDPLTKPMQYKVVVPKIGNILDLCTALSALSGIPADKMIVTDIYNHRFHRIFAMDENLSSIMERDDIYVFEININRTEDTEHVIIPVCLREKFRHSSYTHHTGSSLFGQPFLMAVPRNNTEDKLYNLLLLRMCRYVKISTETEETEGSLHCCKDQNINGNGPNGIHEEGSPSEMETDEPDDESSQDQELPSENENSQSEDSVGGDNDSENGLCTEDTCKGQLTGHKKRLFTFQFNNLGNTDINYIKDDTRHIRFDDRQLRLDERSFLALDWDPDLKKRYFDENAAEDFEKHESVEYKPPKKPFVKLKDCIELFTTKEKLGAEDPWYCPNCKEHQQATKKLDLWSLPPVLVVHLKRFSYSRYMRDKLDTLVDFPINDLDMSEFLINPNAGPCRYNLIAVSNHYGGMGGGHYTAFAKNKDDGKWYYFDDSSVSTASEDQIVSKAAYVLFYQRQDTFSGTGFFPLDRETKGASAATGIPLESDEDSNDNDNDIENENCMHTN
Outline: as §1

USP16 = USP16 (UniProt Q9Y5T5)
USP16, sequence (Q9Y5T5 whole entry, looked up): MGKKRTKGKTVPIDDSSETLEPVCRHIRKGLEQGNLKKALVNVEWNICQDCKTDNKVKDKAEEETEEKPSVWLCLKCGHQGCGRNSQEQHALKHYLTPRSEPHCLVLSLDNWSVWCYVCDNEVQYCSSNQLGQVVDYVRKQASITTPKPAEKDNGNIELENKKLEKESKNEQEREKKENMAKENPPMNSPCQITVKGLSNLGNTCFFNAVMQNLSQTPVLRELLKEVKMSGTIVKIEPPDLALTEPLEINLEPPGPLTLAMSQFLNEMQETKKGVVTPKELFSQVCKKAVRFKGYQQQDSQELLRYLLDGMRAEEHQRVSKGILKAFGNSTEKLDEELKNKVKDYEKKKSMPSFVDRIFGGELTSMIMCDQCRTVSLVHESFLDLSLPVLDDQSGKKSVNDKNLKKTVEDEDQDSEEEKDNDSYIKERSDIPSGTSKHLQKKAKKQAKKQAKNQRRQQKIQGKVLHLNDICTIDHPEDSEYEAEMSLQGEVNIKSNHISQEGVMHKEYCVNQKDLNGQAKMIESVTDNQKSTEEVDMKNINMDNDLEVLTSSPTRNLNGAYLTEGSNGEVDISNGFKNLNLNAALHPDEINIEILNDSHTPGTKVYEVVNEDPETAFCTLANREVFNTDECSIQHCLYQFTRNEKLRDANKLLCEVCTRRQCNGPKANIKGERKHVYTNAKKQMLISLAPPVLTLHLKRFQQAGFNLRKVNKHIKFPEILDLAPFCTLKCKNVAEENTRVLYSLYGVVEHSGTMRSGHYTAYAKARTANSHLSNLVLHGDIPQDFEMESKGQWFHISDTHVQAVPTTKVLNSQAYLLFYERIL
Outline: as §1

Measured: log2 ratio of Biotin-Ahx-Ub-VS probe labelling

Cl.O=C(CCl)N1CCc2ncncc2C1
inactive: OTUD6B -0.0834 | OTUD7B -0.487 | PRPF8 0.0782 | PSMD7 -0.0569 | UCHL1 -0.583 | UCHL3 0.176 | UCHL5 -0.176 | USP10 -0.322 | USP15 -0.514 | USP16 -0.106

Reference: the supplement of paper PMC11732987, “Enantioselective OTUD7B fragment discovery through chemoproteomics screening and high-throughput optimisation” (Communications Chemistry, 2025)
